# A selection: hits, their analogues and other compounds. The true share with any hit is near 1.9%.
# PLC-gamma1 inh: PLC-gamma1 enzyme inhibitors, primary screen, biochemical, fluorescence, purified enzyme; 1-phosphatidylinositol 4,5-bisphosphate phosphodiesterase gamma-1 (Homo sapiens), P19174; fluorogenic substrate; inhibition, % at 12.2 µM; 0.84% of 370,000 active; AID 720700, 2013; in the data active means inhibition above about 9.5%
# MsrA inhibitor: bovine MsrA enzyme inhibitors, primary screen, biochemical, absorbance, HTS; Methionine sulfoxide reductase A (Bos taurus); 0.75% of 360,000 active; purified bovine MsrA, absorbance read-out; inhibition, % at 15.5 µM; in the data active means inhibition above about 4.5%;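 further: 0% = vehicle wells with enzyme and 100% = reference inhibitor wells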
# MsrA act: bovine MsrA enzyme activators, primary screen, biochemical, absorbance, HTS; 0.3% of 360,000 active; Methionine sulfoxide reductase A (Bos taurus); purified bovine MsrA, absorbance read-out; activation, % at 10.6 µM; in the data active means activation above about 7.5%;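 further: 0% = vehicle and 100% = reference activator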
# PLCb3 inh: human PLC-beta3 inhibitors, primary screen, biochemical, fluorescence; 0.18% of 370,000 active; inhibition, % at 12.2 µM; Purified PLC-beta3, fluorogenic substrate; in the data active means inhibition above about 11%;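 further: 0% = median of compound wells on plate and 100% = full blocker control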
# MsrA act confirm: bovine MsrA activators, retest, confirmation, biochemical, absorbance, HTS; shares compounds with MsrA act; purified bovine MsrA, absorbance read-out; activation, % at 10.6 µM; 12% of 1,000 active; AID 602270, 2012; in the data active means activation above about 4%;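 further: enzyme coupled to thioredoxin and thioredoxin reductase with NADPH; 0% = vehicle wells and 100% = reference activator wells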
# Numbers without * were called inactive; nt = no result shown.
SMILES,PLC-gamma1 inh,MsrA inhibitor,MsrA act,PLCb3 inh,MsrA act confirm
COC(=O)[C@]12C[C@H](CC(=O)NCc3cccc4ccccc34)C(=O)N(CCC3=CCCCC3)C1=C[C@H](C(C)(C)C)O[C@@H]2C,0,0,nt,2,nt
Cc1ccc(C(c2cc(Cl)c3cccnc3c2O)N2CCN(C)CC2)cc1 (stereo unspecified),nt,nt,-5,nt,nt
NS(=O)(=O)c1ccc(NC(=O)NC2CC(=O)N(c3ccc4c(c3)OCCO4)C2)cc1 (stereo unspecified),1,0,11*,-3,-2
COc1ccccc1CC(NC(C)=O)C(=O)NC1CCN(c2nnnn2-c2ccccc2)CC1 (stereo unspecified),nt,nt,-1,nt,nt
O=C1C2C(C(=O)N1/N=C/c1cc([N+](=O)[O-])c(O)cc1O)C1C=CC2C12CC2 (stereo unspecified),29*,3,-1,0,nt
C#CCNC(=O)c1cc2cccnc2nc1N,-345,2,nt,-414,nt
Cc1cc(NC(=O)CCCC(=O)NCc2cccs2)no1,1,0,7.9*,2,-2
O=S(=O)(NC1=NCCCCC1)c1ccc2ccccc2c1,4,-1,9.0*,0,0
Cc1onc(-c2ccccc2Cl)c1C(=O)N1CCOC12CCN(c1cccc(F)n1)CC2,0,0,-2,4,nt
CCc1nnc(N/N=C/c2ccc(-c3ccc([N+](=O)[O-])cc3)o2)n1N,-3,1,8.4*,-12,0
O=C(CC1CCCC1)N[C@H](C(=O)N1CCC[C@H]1C(=O)NC1CCCC1)C1CCCCC1,0,0,nt,0,nt
CC(C)(C)c1ccc(Cn2nnc3c(=O)[nH]c(C4CCN(C(=O)Cc5cccs5)CC4)nc32)cc1,0,-1,0,1,nt
C=C1CCC[C@]2(C)C[C@H]3OC(=O)C(CN(C)CC(OC)OC)[C@H]3CC12 (stereo partly specified),2,0,8.7*,-7,-2
COc1ccccc1NC(=S)N(CCCN1CCOCC1)Cc1cn(C)c2ccccc12,0,1,-4,-1,nt
Cc1cc(C)c(C2=NOC3c4ccccc4OCC23)c(C)c1 (stereo unspecified),1,0,nt,0,nt
CC(C)(C)C1CCc2[nH]nc(C(=O)O)c2C1 (stereo unspecified),15*,2,-3,10,nt
O=C(Nc1cccc(OC(F)(F)F)c1)c1cccc2c(-c3cccnc3)coc12,nt,nt,-7,nt,nt
CC1(C)Oc2nc3ccccc3n2/C1=C\C#N,-1,0,8.0*,4,-2
CCOC(=O)N[C@@H](CC(C)C)C(=O)N1CCC[C@H]1C(=O)NCc1ccccc1,2,0,nt,8,nt
O=C(Nc1nc(-c2ccc(F)c(F)c2)cs1)C1=COCCO1,0,0,-3,-5,nt
CC(C)(C)c1ccc(CC(=O)N2CCC2(C)C(=O)NS(=O)(=O)c2cccs2)cc1 (stereo unspecified),2,-1,-3,2,nt
N#Cc1cnn(-c2ccc([N+](=O)[O-])cc2[N+](=O)[O-])c1N,1,0,8.3*,4,2
CC(C)(C)CC(C)(C)NC(=S)Nc1ccc(S(=O)(=O)N2CCOCC2)cc1,1,-1,-3,4,nt
CC1=C(C(=O)OC(C)C)C(c2cccc(F)c2)N2C(=O)C(C)SC2=N1 (stereo unspecified),5,1,9.8*,7,0
COC1=CC(=O)c2c(ccc3ncnc(N)c23)C1=O,13*,2,35*,-4,30*
SMILES,PLC-gamma1 inh,MsrA inhibitor,MsrA act,PLCb3 inh,MsrA act confirm
COc1ccc(/C=N/NC(=O)c2ccc3c(c2)OCO3)cc1,2,4,-3,0,nt
CCN1CCN(C(=O)Nc2ccc(Cc3ccc(NC(=O)N4CCN(CC)CC4)cc3)cc2)CC1,3,1,8.2*,2,1
NS(=O)(=O)c1ccc(N/N=C/c2ccccc2C(=O)O)c([N+](=O)[O-])c1,5,4,-9,7,nt
CCN(CC)S(=O)(=O)c1ccc(N2CCCCC2)c(NC(=O)/C=C/c2ccc(OC)c(OC)c2)c1,-59,2,15*,-69,3
COc1ccc(S(=O)(=O)Nc2cc(C)c(O)c(S(=O)(=O)c3ccccc3)c2)cc1,-7,0,9.3*,-8,1
C[C@@H]1ON(C)[C@H]2C[C@H]3c4[nH]c5cccc(-c6cccc(F)c6)c5c4CCN3C(=O)[C@@H]12,-274,0,nt,-359,nt
Cc1onc(-c2ccccc2Cl)c1C(=O)NC(C)c1ccccc1 (stereo unspecified),0,0,-1,-2,nt
COc1ccc(CC(=O)Nc2sc3c(c2C(N)=O)CCCC3)cc1,-6,0,8.4*,-14,-2

# High-throughput results: PubChem, The Scripps Research Institute Molecular Screening Center
